# Data taken from PubChem BioAssay (NCI).
# About 79,000 compounds went through this panel and 15% of them were active in at least one assay; those are over-represented in the sample as a whole. Values without a mark were called inactive. Active and inactive are the calls of the source. No stated cut-off is given here; in the data, active means growth inhibition above about 70%; inactive means the rest.
# Assays:
# [1] = NCI Yeast Anticancer Drug Screen. Data for the rad52 strain (AID 147);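 further: 0% = growth of vehicle-treated control cultures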; conditions: S. cerevisiae rad52 mutant growth inhibition, active compounds read high
# In short: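 Genetically altered yeast (DNA damage repair defect) treated with compound; inhibition calculated relative to vehicle.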
# [2] = NCI Yeast Anticancer Drug Screen. Data for the wt1 strain (AID 149);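 further: 0% = growth of vehicle-treated wt1 cultures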; conditions: S. cerevisiae wt1 strain (SPY 50644) growth inhibition, active compounds read high
# In short: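 Measured: growth of wt1 yeast under compound versus vehicle treatment, reported as inhibition.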
# [3] = NCI Yeast Anticancer Drug Screen. Data for the rad50 strain (AID 155);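 further: 0% = growth of vehicle-only cultures of the same strain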; conditions: S. cerevisiae rad50 strain growth inhibition, active compounds read high
# In short: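 Growth of the mutant yeast was measured after compound exposure and referenced to vehicle-treated cultures.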
# [4] = NCI Yeast Anticancer Drug Screen. Data for the mec2-1 strain (AID 157); conditions: S. cerevisiae mec2-1 strain, active compounds read high
# In short: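 Cells of the genetically defined mec2-1 yeast strain are incubated with test compound. Inhibition of growth is calculated against vehicle-treated controls.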
# [5] = NCI Yeast Anticancer Drug Screen. Data for the rad14 strain (AID 159);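 further: 0% = growth of vehicle-treated control cultures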; conditions: S. cerevisiae rad14 strain growth inhibition, active compounds read high
# In short: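 Here, inhibition of yeast growth was measured after compound exposure, using a strain with a genetic defect in DNA damage repair and vehicle-treated cultures as the reference.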
# [6] = NCI Yeast Anticancer Drug Screen. Data for the sgs1 mgt1 strain (AID 161);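 further: 0% = growth of cultures given vehicle only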; conditions: S. cerevisiae sgs1 mgt1 strain, active compounds read high
# In short: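 Mutant yeast exposed to compound; growth scored against vehicle-only wells.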
# [7] = NCI Yeast Anticancer Drug Screen. Data for the CLN2oe strain (AID 163);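 further: 0% = growth of vehicle-only control cultures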; conditions: S. cerevisiae CLN2oe strain, active compounds read high
# In short: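 Strain altered in cell-cycle control, incubated with compound; growth compared to solvent-treated controls.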
# [8] = NCI Yeast Anticancer Drug Screen. Data for the cln2 rad14 strain (AID 165);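 further: 0% = growth equal to vehicle treated cultures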; conditions: S. cerevisiae cln2 rad14 strain, active compounds read high
# In short: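 The screen exposed genetically defined yeast (cln2 rad14) to test compounds and scored growth inhibition relative to vehicle-treated controls.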
# [9] = NCI Yeast Anticancer Drug Screen. Data for the bub3 strain (AID 167); conditions: S. cerevisiae bub3 mutant strain, active compounds read high
# In short: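 Whole-cell yeast assay. The mutant strain was incubated with compounds, and growth inhibition was determined by comparison with vehicle-treated cells.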
# [10] = NCI Yeast Anticancer Drug Screen. Data for the wt2 strain (AID 169);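 further: 0% = growth of vehicle-treated yeast cultures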; conditions: S. cerevisiae wt2 strain growth inhibition, active compounds read high
# In short: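 Steps: yeast strain treated with compound; growth recorded; inhibition calculated relative to cultures given vehicle alone.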
# [11] = NCI Yeast Anticancer Drug Screen. Data for the mlh1 strain (AID 171);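 further: 0% = growth of vehicle-treated control cultures of the same strain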; conditions: S. cerevisiae mlh1 strain growth inhibition, active compounds read high
# In short: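 Yeast screen: mutant strain plus compound, growth scored against vehicle control wells.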
# [12] = NCI Yeast Anticancer Drug Screen. Data for the sgs1 strain (AID 173);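 further: 0% = growth of vehicle-only control cultures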; conditions: S. cerevisiae sgs1 mutant, active compounds read high
# In short: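 Inhibition of yeast growth served as the measure. The mutant strain was treated with each compound, and growth was normalised to cultures receiving vehicle alone.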
# [13] = NCI Yeast Anticancer Drug Screen. Data for the mlh1 rad18 strain (AID 175); conditions: S. cerevisiae mlh1 rad18 strain growth inhibition, active compounds read high
# In short: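 Compound-treated yeast growth, normalised to vehicle controls. Strain bears defined DNA repair mutations.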
# [14] = NCI Yeast Anticancer Drug Screen. Data for the rad18 strain (AID 177); conditions: S. cerevisiae rad18 mutant growth inhibition, active compounds read high
# In short: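 Inhibition values reflect reduced yeast growth compared with vehicle-treated controls, using a strain engineered with a DNA damage repair defect.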
# [15] = at 5.0 µM (retest, dose inferred, filed as 0.5)
# [16] = at 50.0 µM (retest, dose inferred, filed as 5.0)
smiles,measurement,setting,value
C/C=C/[P+](c1ccccc1)(c1ccccc1)c1ccccc1,growth inhibition,[1]; at 1.2 µM,49%
same,growth inhibition,[1]; at 3.7 µM,62%
same,growth inhibition,[1]; at 11.0 µM,70% (active)
same,growth inhibition,[1]; at 33.0 µM,83% (active)
same,growth inhibition,[1]; at 100.0 µM,92% (active)
same,growth inhibition,[2]; at 1.2 µM,31%
same,growth inhibition,[2]; at 3.7 µM,42%
same,growth inhibition,[2]; at 11.0 µM,54%
same,growth inhibition,[2]; at 33.0 µM,61%
same,growth inhibition,[2]; at 100.0 µM,86% (active)
same,growth inhibition,[3]; at 1.2 µM,50%
same,growth inhibition,[3]; at 3.7 µM,67%
same,growth inhibition,[3]; [15],48%
same,growth inhibition,[3]; at 11.0 µM,72% (active)
same,growth inhibition,[3]; at 33.0 µM,86% (active)
same,growth inhibition,[3]; [16],78% (active)
same,growth inhibition,[3]; at 50.0 µM,81.2% (active)
same,growth inhibition,[3]; at 100.0 µM,95% (active)
same,growth inhibition,[4]; at 1.2 µM,21%
same,growth inhibition,[4]; at 3.7 µM,44%
same,growth inhibition,[4]; [15],33%
same,growth inhibition,[4]; at 11.0 µM,54%
same,growth inhibition,[4]; at 33.0 µM,64%
same,growth inhibition,[4]; [16],63%
same,growth inhibition,[4]; at 50.0 µM,83.3% (active)
same,growth inhibition,[4]; at 100.0 µM,91% (active)
same,growth inhibition,[5]; at 1.2 µM,30%
same,growth inhibition,[5]; at 3.7 µM,27%
same,growth inhibition,[5]; at 11.0 µM,28%
same,growth inhibition,[5]; at 33.0 µM,63%
same,growth inhibition,[5]; at 100.0 µM,97% (active)
same,growth inhibition,[6]; [15],20%
same,growth inhibition,[6]; [16],73% (active)
same,growth inhibition,[6]; at 50.0 µM,78.3% (active)
same,growth inhibition,[7]; at 1.2 µM,16%
same,growth inhibition,[7]; at 3.7 µM,13%
same,growth inhibition,[7]; at 11.0 µM,29%
same,growth inhibition,[7]; at 33.0 µM,30%
same,growth inhibition,[7]; at 100.0 µM,78% (active)
same,growth inhibition,[8]; [15],9%
same,growth inhibition,[8]; [16],16%
same,growth inhibition,[8]; at 50.0 µM,52.6%
same,growth inhibition,[9]; at 1.2 µM,15%
same,growth inhibition,[9]; at 3.7 µM,29%
same,growth inhibition,[9]; [15],25%
same,growth inhibition,[9]; at 11.0 µM,49%
same,growth inhibition,[9]; at 33.0 µM,67%
same,growth inhibition,[9]; [16],86% (active)
same,growth inhibition,[9]; at 50.0 µM,78.6% (active)
same,growth inhibition,[9]; at 100.0 µM,90% (active)
same,growth inhibition,[10]; at 1.2 µM,-1%
same,growth inhibition,[10]; at 3.7 µM,12%
same,growth inhibition,[10]; at 11.0 µM,18%
same,growth inhibition,[10]; at 33.0 µM,47%
same,growth inhibition,[10]; at 100.0 µM,87% (active)
same,growth inhibition,[11]; at 1.2 µM,30%
same,growth inhibition,[11]; at 3.7 µM,43%
same,growth inhibition,[11]; at 11.0 µM,63%
same,growth inhibition,[11]; at 33.0 µM,68%
same,growth inhibition,[11]; at 100.0 µM,92% (active)
same,growth inhibition,[12]; at 1.2 µM,19%
same,growth inhibition,[12]; at 3.7 µM,31%
same,growth inhibition,[12]; at 11.0 µM,55%
same,growth inhibition,[12]; at 33.0 µM,61%
same,growth inhibition,[12]; at 100.0 µM,89% (active)
same,growth inhibition,[13]; [15],33%
same,growth inhibition,[13]; [16],63%
same,growth inhibition,[13]; at 50.0 µM,87.8% (active)
same,growth inhibition,[14]; at 1.2 µM,58%
same,growth inhibition,[14]; at 3.7 µM,67%
same,growth inhibition,[14]; at 11.0 µM,68%
same,growth inhibition,[14]; at 33.0 µM,90% (active)
same,growth inhibition,[14]; at 100.0 µM,94% (active)
